# Pf Dd2 growth: qHTS Primary assay for Inhibitors of Plasmodium falciparum Dd2 growth in vitro | hit rate 4.3% among 120,000 | Potency, µM (top dose mostly 28.9 µM), without a hit: at the top dose activity, negative = inhibition, most hits filed as inhibitors | AID 1347417, 2020 | P. falciparum Dd2 growth, SYBR Green, 72 h; active = well fitted inhibition curve with a large enough effect;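 also: plate controls were DMSO vehicle for no effect and reference drug for full effect; nearly all actives have a fitted effect of over 65% in size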
#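 Infected erythrocytes (Dd2, 0.3% parasitemia, 2.5% hematocrit final) are added to compound in RPMI-1640/Albumax II medium, grown 72 h at 37C in low oxygen, then lysed with saponin/Triton-X containing SYBR Green and read by fluorescence.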
# Active calls of the source: *; i = inactive; [ ] = another dose, or the depositor's remark. Many of the other results were omitted from the sample, so hits are more common in it than they were. Potency is read from the fitted curve at half-maximal effect.
SMILES,Pf Dd2 growth
CCOC(=O)c1ccc(Nc2nc3nonc3nc2Nc2cccc(C)c2C)cc1,1.12µM*
CCN1C(=O)c2ccccc2S(=O)c2ccc(C(=O)N3CCN(c4ccccc4)CC3)cc21 (stereo not drawn),i
COCCNC(=O)c1nc(-c2cccc(C(F)(F)F)c2)c2cnccn12,10µM*
Cc1ccc(S(=O)(=O)c2nc(-c3ccccc3)oc2N2CCN(c3ccccc3)CC2)cc1,39.9%
Cc1nc(-c2c3n(c(=O)n(CC(=O)c4ccc(Cl)cc4)c2=O)CCCC3)no1,-17.6%
C[S+](=O)([O-])N1CCCC2(C1)C(=NC1CCCC1)NC(=O)N2c1cc(F)cc(F)c1 (stereo not drawn),i
COc1ccccc1CNC(=O)[C@@H](C)C1CC[C@@]2(C)CC[C@H](NC(=O)c3ccncc3)[C@@H](C)[C@@H]2[C@H]1O (stereo partly drawn),i
COc1cc2c(cc1OC)C(CNC(=O)c1ccccc1C)N(C(=O)Nc1cccc(C)c1)CC2 (stereo not drawn),i
O=C(c1ccc(Cl)nc1)N1CCn2c(nn(-c3ccncc3)c2=O)C1,24.9%
Cc1oc(-c2ccccc2NC(=O)C2CCC2)nc1CNC(=O)Cc1cc(F)cc(F)c1,-15.3%
COc1ccc(-c2nn(-c3ccccc3C)cc2CN2C[C@@H](C)O[C@@H](C)C2)cc1F,10µM*
CNC(=O)c1cc(-c2ccc(N3CCOCC3)cc2)cc2c1OCCN2Cc1cccnc1,10µM*
CCN(CC1CCCN(CCc2cccc(OC)c2)C1)C(=O)CN1CCCC1=O (stereo not drawn),-11.2%
CC(C)Cn1c(=O)n(CC(C)N2CCCC2)c2cc(C(=O)O)cnc21 (stereo not drawn),-0.8%
O=C(CCC1CCN(S(=O)(=O)c2ccccc2F)CC1)NCCN1CCOCC1,-14.6%
COc1ccc(-c2nc(C(C)C)nc3c2CN([S+](=O)([O-])c2cccc(C(F)(F)F)c2)CC3)cc1,i
COc1cccc(-c2nc(C3CC(=O)N(C4CCCCC4)C3)no2)c1 (stereo not drawn),39.0%
O=C(NCCCn1cccn1)C1CCN(C(=O)N2CC3CC(C2)[C@H]2CCCC(=O)N2C3)CC1 (stereo partly drawn),i
COc1ccc(C(=O)N2CCn3c(nn(-c4ccc(Cl)cc4)c3=O)C2)cc1,11.7%
CC(=O)N1CCC(C(=O)Nc2nc3c(s2)C[C@]2(C)CC[C@@H]4[C@H](OC(=O)[C@H]4C)[C@H]2[C@@H]3C)CC1,i
COC(=O)c1ccc(Cn2cnc3nc4c(cc3c2=O)CCCC4)cc1,55.6%
Cc1noc(C)c1S(=O)(=O)NCC(=O)N1CCCCCNC(=O)CC1c1ccccc1 (stereo not drawn),9.9%
O=C(c1ccccc1)N1C[C@@H]2C[C@H](C1)c1c(-c3ccc(Cl)cc3)ccc(=O)n1C2,-3.6%[44.1 µM]
COc1cccc(CCC(=O)N2CCC3(CC2)CC(O)CCO3)c1 (stereo not drawn),-2.0%
O=C(Nc1cccc(Cl)c1)N1CCC(Oc2ncccc2C(=O)N2CCOCC2)C1 (stereo not drawn),i
SMILES,Pf Dd2 growth
COc1ccc2c(c1)nc1n2[C@@H](CN(Cc2nccs2)Cc2nccs2)COC1,-25.4%[44.1 µM]
O=C(Cn1c(=O)n(-c2cccc(Cl)c2)c(=O)c2sc3ccccc3c21)NC1CCCCC1,26.7%
Cc1cc(C(=O)N2CCCC(c3nn(C)c(=O)n3-c3ccccc3)C2)no1 (stereo not drawn),-6.8%
COc1cccc(CNC[C@H]2O[C@H](Cc3cc(CN4CCOCC4)on3)CC[C@@H]2O)c1,i
O=C(NC1CC1)c1ccccc1OC1CN(Cc2cccc(F)c2)C1,-14.0%
COCCNc1nc(-c2c(C)noc2C)cc2cc(CO)oc12,-10.0%[44.1 µM]
Cc1ccc(C(=O)NC[C@H]2O[C@@H](CC(=O)NCc3ccc(F)cc3)[C@H](O)[C@@H]2O)cc1,35.7%[44.1 µM]
O=C1c2cnc(-c3cccc(CO)c3)nc2OCCN1c1cccc(C(F)(F)F)c1,14.1µM*
O=C([C@H]1CN2CCC1C[C@@H]2Cn1cc(CSc2ccccc2)nn1)N1CCOCC1 (stereo partly drawn),7.8%[44.1 µM]
O=C1NCCN2CC3(CCNCC3)CC12 (stereo not drawn),i
O=C(c1ccccc1F)N1CCN(c2cc(-c3ccccc3)[nH]n2)CC1,-19.5%
CN(Cc1ccc(F)cc1)c1ccc2ncc(Nc3ccc4c(c3)OCO4)n2n1,-16.2%[44.1 µM]
Cc1ccc(NC(=O)C2CCCN(S(=O)(=O)c3cccc4nsnc34)C2)c(C)c1 (stereo not drawn),-7.4%
CCN(C(=O)CSc1nc2ccccc2nc1Cc1ccccc1OC)c1ccccc1,-10.9%
COC1CCOC2(CCN(C(=O)c3ccc(F)cc3)CC2)C1 (stereo not drawn),28.6%
COc1ccc(-c2noc([C@@H]3CCCN3C(=O)c3ccncc3)n2)cc1OC,80.0%
CCc1cccc(C)c1NC(=O)C1CCCN1S(=O)(=O)c1cccc2nsnc12 (stereo not drawn),5.01µM*
CCOC(=O)C1CCN(c2c(C(=O)c3ccc(OCC)cc3)cnc3ccc(OC)cc23)CC1,10µM*
O=C(CCc1ccnc(N2CCCC2)c1)N1CCN(c2cccc(Cl)c2)CC1,5.01µM*
COc1ccc(N2CCN(C3CCCN(Cc4cc(=O)[nH]c(=O)[nH]4)C3)CC2)cc1 (stereo not drawn),-0.9%
COc1ccc2c(c1)c(=O)c(S(=O)(=O)c1ccc(Cl)cc1)cn2C,-27.8%
CC(=O)N1CCC(Oc2ccccc2-c2nc(C)no2)C1 (stereo not drawn),-4.0%
CCOC(=O)c1cc(-c2ccc(C)cc2)n(CCC(=O)NCc2ccccc2)c1C,8.91µM*
COc1ccc(C(=O)N2CC[C@@H]3CN(S(C)(=O)=O)[C@@H]3C2)cc1F,22.8%
COCCn1c(C)nnc1-c1cc(-c2ccnc(OC)c2)ccn1,i
SMILES,Pf Dd2 growth
CC(=O)N1CCN(c2ncnc3c2CN(C2CCC2)C(=O)CN3C)CC1,-8.3%
O=C1NC2(CCN([S+](=O)([O-])c3cccc(C(F)(F)F)c3)C2)N=C1c1ccncc1 (stereo not drawn),i
CCN(CC)CCNC(=O)Nc1ccc2c(c1)N(Cc1ccccc1)C(=O)c1ccccc1S2,3.98µM*
COc1ncccc1CN(Cc1cccnc1OC)C[C@H]1COCc2nc3ccc(C)cc3n21,4.47µM*
COc1ccc(-c2cc(N3CCC(NC(=O)c4cc(F)ccc4Cl)CC3)n[nH]2)cc1,-11.1%
Cc1ccc(NC(=O)C2CCCCC(=O)N2)cc1 (stereo not drawn),9.7%
Cn1c(=O)c2c(nc(SCC(=O)Nc3ccccc3)n2Cc2ccccc2F)n(C)c1=O,-1.9%
Cc1ccccc1C(=O)N[C@H]1[C@H](O)[C@H](O)C[C@@H]1c1cccnc1,32.4%[44.1 µM]
CCN(CC)C(=O)c1c(-c2ccc(F)cc2)noc1[C@H](C)O,6.1%[44.1 µM]
CC(=O)Nc1ccc(C2(C(=O)NCc3ccccc3F)CCC2)cc1,15.9%
O=C1NCc2ccccc2CC12CCCCN2Cc1cccc(F)c1 (stereo not drawn),-28.6%
COCCNC(=O)N1CCCC(c2noc(COc3ccccc3F)n2)C1 (stereo not drawn),15.2%
c1cncc(CN2CCC(C3CCN(Cc4ccc[nH]4)C3)CC2)c1 (stereo not drawn),-22.5%
COc1ccc(C2CC(=O)N(CC(=O)Nc3cc(C)ccc3C)c3ccccc3S2)cc1 (stereo not drawn),-7.2%
CC(=O)N[C@H]1[C@H](O)[C@H](O)C[C@@H]1c1ccc(C(F)(F)F)nc1,7.4%[44.1 µM]
CCOc1ccc(C2Cn3nnc(-c4nc(-c5ccccc5Br)no4)c3CO2)cc1 (stereo not drawn),i
Cc1ccc(CN2CCSc3ccc(C(=O)Nc4ccc(Cl)cc4)cc32)cc1,7.94µM*
COC(=O)c1c(-c2ccc(Cl)cc2)noc1N1CCN(c2ccc(C)cc2C)CC1,8.91µM*
